Experimental data as given in PubChem BioAssay (NCI).
Values joined by “and” are separate entries in the source; they are usually repeats but may differ in a detail not shown here. Identical values can stand only once. The panel holds about 79,000 compounds, 15% with a hit somewhere; the sample as a whole holds those more often. Active and inactive are the calls of the source. No stated cut-off is given here; in the data, active means growth inhibition above about 70%; inactive means the rest.

Columns and labels:
[1] = NCI Yeast Anticancer Drug Screen. Data for the rad50 strain (AID 155);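 further: 0% = growth of vehicle-only cultures of the same strain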; settings: S. cerevisiae rad50 strain growth inhibition; at 50.0 µM; hits give high values
Outline: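 Growth of the mutant yeast was measured after compound exposure and referenced to vehicle-treated cultures.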

[2] = NCI Yeast Anticancer Drug Screen. Data for the mec2-1 strain (AID 157); settings: S. cerevisiae mec2-1 strain, at 50.0 µM, hits give high values
Outline: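 Yeast mec2-1 mutant treated with compound. Readout: growth inhibition vs vehicle controls.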

[3] = NCI Yeast Anticancer Drug Screen. Data for the sgs1 mgt1 strain (AID 161);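 further: 0% = growth of cultures given vehicle only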; settings: S. cerevisiae sgs1 mgt1 strain, at 50.0 µM, hits give high values
Outline: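 Test agents were incubated with a DNA-repair-mutant yeast strain. Growth was then read and compared against vehicle-treated controls.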

[4] = NCI Yeast Anticancer Drug Screen. Data for the cln2 rad14 strain (AID 165);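 further: 0% = growth equal to vehicle treated cultures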; settings: S. cerevisiae cln2 rad14 strain, at 50.0 µM, hits give high values
Outline: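 cln2 rad14 yeast strain; compound exposure; growth inhibition read vs vehicle controls.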

[5] = NCI Yeast Anticancer Drug Screen. Data for the bub3 strain (AID 167); settings: S. cerevisiae bub3 mutant strain, at 50.0 µM, hits give high values
Outline: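 Whole-cell yeast assay. The mutant strain was incubated with compounds, and growth inhibition was determined by comparison with vehicle-treated cells.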

[6] = NCI Yeast Anticancer Drug Screen. Data for the mlh1 rad18 strain (AID 175); settings: S. cerevisiae mlh1 rad18 strain growth inhibition; at 50.0 µM; hits give high values
Outline: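 Yeast w/ defined DNA-repair lesions; compound exposure; growth vs vehicle controls → % inhibition.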

Measured: growth inhibition

CCCCCCCCCCCCCC[As](=O)(O)O
inactive: [1] 6.4% | [2] 17.9% | [3] 21.3% | [4] 1.65% | [5] 4.5% | [6] 44.5%

CCN(CC)CCn1ncc2c(N)ncnc21
inactive: [1] -0.25% | [2] -9% | [3] -26.4% | [4] -19.6% | [5] -22.8% | [6] -1.15%

O=C(Cc1cccc([N+](=O)[O-])c1)Nc1cccc(S(=O)(=O)F)c1
inactive: [1] 5.8% | [2] -19.6% | [3] -20.3% | [4] -2.9% | [5] 16.6% | [6] 23.9%

COc1ccc(NC2Oc3cc4c(cc3C(c3cc(OC)c(OC)c(OC)c3)C2C)OCO4)cc1 (stereo not given)
inactive: [1] -1.25% | [2] 18.9% | [3] 25.3% | [4] -13.2% | [5] 17.1% | [6] 12%

O=C(NCCc1ccc([N+](=O)[O-])cc1)c1ccc(S(=O)(=O)F)cc1
inactive: [1] 1.9% | [2] 12.7% | [3] 6.5% | [4] 3% | [5] 19.4% | [6] 8.05%

CCCCNCCc1cccnc1
inactive: [1] 33.5% | [2] 13.8% | [3] 20.8% | [4] 23.7% | [5] 0.8% | [6] 15.9%

N=C(N)N1CCNc2ccccc2C1
inactive: [1] 14.9% | [2] -10.2% | [3] -7.3% | [4] 28.8% | [5] -1.2% | [6] 6.3%

c1ccc(C[n+]2ccc(-c3ccccc3)cc2)cc1
inactive: [1] -5.75% | [2] 5.5% | [3] -0.35% | [4] -7.25% | [5] -7.15% | [6] -19.5%

CC(Cl)C(=O)OC(C)(C)Cl (stereo not given)
inactive: [1] 19.9% | [2] 25.7% | [3] 11.7% | [4] 11.1% | [5] 17% | [6] 3.05%

CC(N)Cc1ccc(Cl)cc1 (stereo not given)
inactive: [1] 14.5% | [2] -0.3% | [3] 1.9% | [4] -15.6% | [5] -14.9% | [6] 3.6%

ClCc1ccc2ccccc2n1
inactive: [1] 19.1% and 11.7% | [2] -8.8% and -0.5% | [3] -3.8% and 8.5% | [4] 7.55% and 3.35% | [5] -17.6% and -7.65% | [6] 9.75% and 4.55%

NC(=O)C1(Cl)CCCCC1
inactive: [1] -11.8% | [2] -22.8% | [3] -20.8% | [4] -11.2% | [5] -6.1% | [6] -6.25%

O=C(O)c1cc(CCl)ccc1O
inactive: [1] -0.05% | [2] -7.95% | [3] -15.7% | [4] -14% | [5] 4.75% | [6] -1.7%

CC(C)=CC(=O)N(C)C1C2CN3CCC(O2)C13 (stereo not given)
inactive: [1] 7.3% | [2] 14.6% | [3] 14.1% | [4] 43.9% | [5] 29.9% | [6] 21.6%

CC(C)CCC[C@@H](C)[C@H]1CC[C@H]2[C@@H]3CC=C4C[C@@H](OC(=O)Cl)CC[C@]4(C)[C@H]3CC[C@]12C
inactive: [1] -24.1% | [2] -24.9% | [3] -14.7% | [4] 1.7% | [5] -2.7% | [6] -13.4%

Cn1c(O)c(C=N)c(=O)n(C)c1=O
inactive: [1] 15.1% | [2] 5.4% | [3] -2.6% | [4] 7.45% | [5] 0.8% | [6] 4.7%

[C-]#[N+]C1CCCCC1.[C-]#[N+]C1CCCCC1.[Ni].[S-]c1ccccc1.[S-]c1ccccc1
inactive: [1] 37.5% | [2] 16% | [3] 40.4% | [4] 20.1% | [5] 3.5% | [6] 36.6%

CC[n+]1c(-c2ccccc2)c2cc(N)ccc2c2ccc(N)cc21 (tested in a mixture with another compound)
active: [1] 98.5% | [2] 88.8% | [3] 95% | [5] 74.9% | [6] 85.5%
inactive: [4] 54.5%

CN(C1CCCCC1)C1CCCCC1
inactive: [1] -7.75% | [2] -2.05% | [3] -6.65% | [4] -9.85% | [5] 6.6% | [6] -8.3%

CSCCC(NP(=S)(c1ccccc1)c1ccccc1)C(=O)O (stereo not given)
inactive: [1] 17.4% | [2] -3.1% | [3] 0% | [4] 16.9% | [5] -1.8% | [6] 9.5%
